# Results published in ChEMBL document CHEMBL1961873, “Compounds: GSK PKIS; Assays: Nanosyn kinase panel” (2012).
# Experiments:
# [1] = target: Sphingosine kinase 1 (Homo sapiens) (UniProt Q9NYA1); details: at 1 µM;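 note: mean SPHK1 inhibition value reported from the GSK PKIS kinase panel screen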
# [2] = target: T1, Sphingosine kinase 2 (Homo sapiens) (UniProt Q9NRA0); details: at 0.1 µM
# T1 sequence (whole entry): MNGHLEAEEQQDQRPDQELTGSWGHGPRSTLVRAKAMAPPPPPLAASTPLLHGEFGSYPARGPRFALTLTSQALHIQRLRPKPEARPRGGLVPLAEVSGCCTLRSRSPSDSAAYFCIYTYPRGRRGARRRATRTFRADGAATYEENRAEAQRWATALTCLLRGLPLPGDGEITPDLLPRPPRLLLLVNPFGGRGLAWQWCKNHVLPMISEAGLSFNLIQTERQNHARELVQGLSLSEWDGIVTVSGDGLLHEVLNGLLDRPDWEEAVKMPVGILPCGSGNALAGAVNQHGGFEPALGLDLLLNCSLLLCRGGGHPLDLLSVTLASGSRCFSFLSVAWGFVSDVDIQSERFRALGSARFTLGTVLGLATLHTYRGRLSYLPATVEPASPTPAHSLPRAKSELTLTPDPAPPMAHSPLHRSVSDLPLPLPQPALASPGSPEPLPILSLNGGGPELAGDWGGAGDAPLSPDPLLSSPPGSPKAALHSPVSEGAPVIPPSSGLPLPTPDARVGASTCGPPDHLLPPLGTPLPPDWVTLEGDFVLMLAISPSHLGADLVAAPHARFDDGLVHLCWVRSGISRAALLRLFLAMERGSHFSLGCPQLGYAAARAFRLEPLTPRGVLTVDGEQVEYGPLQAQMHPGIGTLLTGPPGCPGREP
# [3] = target: T1, Sphingosine kinase 2 (Homo sapiens); details: at 1 µM
# [4] = target: Casein kinase II subunit alpha (Homo sapiens) (UniProt P68400); details: at 0.1 µM
# Chain of Casein kinase II subunit alpha (Homo sapiens) (P68400 whole entry, looked up): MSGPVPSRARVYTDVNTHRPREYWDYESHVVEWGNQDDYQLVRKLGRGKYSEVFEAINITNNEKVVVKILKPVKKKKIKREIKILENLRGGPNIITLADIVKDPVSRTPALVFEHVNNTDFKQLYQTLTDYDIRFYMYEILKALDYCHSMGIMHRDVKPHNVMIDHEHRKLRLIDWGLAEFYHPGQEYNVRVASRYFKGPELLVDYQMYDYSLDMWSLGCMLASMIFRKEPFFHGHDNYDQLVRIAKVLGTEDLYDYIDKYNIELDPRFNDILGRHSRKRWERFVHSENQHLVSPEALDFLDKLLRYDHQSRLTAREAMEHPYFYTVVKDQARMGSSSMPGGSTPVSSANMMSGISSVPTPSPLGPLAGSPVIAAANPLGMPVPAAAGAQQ
# [5] = target: Casein kinase II subunit alpha (Homo sapiens) (UniProt P68400); details: at 1 µM
# [6] = target: T2, Inhibitor of nuclear factor kappa-B kinase subunit alpha (Homo sapiens) (UniProt O15111); details: at 0.1 µM
# T2 sequence (whole entry): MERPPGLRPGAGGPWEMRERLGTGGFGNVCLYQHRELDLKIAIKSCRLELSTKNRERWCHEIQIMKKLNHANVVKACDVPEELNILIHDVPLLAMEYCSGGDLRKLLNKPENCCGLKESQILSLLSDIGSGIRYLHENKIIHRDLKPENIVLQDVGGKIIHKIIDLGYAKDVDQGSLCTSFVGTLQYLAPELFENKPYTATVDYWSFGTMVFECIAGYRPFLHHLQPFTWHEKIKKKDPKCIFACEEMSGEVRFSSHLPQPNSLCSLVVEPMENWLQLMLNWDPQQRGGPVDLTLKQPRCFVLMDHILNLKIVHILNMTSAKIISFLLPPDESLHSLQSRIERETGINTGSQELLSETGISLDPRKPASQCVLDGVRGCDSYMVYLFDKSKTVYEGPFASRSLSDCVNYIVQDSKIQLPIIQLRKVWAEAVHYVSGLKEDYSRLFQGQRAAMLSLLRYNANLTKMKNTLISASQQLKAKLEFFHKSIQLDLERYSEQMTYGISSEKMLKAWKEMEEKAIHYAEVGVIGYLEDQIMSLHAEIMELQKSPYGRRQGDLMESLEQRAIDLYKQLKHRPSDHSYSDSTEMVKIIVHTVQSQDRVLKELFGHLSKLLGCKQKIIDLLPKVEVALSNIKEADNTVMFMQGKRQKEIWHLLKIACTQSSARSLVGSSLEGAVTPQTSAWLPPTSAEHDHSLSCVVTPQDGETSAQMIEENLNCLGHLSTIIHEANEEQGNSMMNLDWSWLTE
# [7] = target: T2, Inhibitor of nuclear factor kappa-B kinase subunit alpha (Homo sapiens); details: at 1 µM
# [8] = target: T3, Inhibitor of nuclear factor kappa-B kinase subunit beta (Homo sapiens) (UniProt O14920); details: at 0.1 µM
# T3 sequence (whole entry): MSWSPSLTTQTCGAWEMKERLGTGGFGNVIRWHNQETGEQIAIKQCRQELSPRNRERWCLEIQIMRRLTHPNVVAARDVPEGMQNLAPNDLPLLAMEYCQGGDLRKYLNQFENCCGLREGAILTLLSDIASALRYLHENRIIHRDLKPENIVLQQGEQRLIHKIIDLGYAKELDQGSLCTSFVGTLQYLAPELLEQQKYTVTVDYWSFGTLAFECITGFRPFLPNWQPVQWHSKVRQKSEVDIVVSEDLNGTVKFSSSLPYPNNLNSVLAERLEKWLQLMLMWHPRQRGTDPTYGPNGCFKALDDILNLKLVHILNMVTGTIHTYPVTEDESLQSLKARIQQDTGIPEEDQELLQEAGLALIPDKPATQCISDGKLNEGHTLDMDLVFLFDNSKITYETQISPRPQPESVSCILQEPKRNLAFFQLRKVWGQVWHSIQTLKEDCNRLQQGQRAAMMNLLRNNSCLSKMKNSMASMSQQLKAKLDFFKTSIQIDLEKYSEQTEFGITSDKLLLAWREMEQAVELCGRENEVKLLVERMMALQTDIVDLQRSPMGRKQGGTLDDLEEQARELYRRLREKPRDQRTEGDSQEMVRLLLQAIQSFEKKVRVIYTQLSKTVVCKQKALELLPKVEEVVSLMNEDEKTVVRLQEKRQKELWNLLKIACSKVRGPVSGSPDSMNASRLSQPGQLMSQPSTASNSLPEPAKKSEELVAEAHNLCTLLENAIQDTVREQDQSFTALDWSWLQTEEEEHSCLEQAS
# [9] = target: T3, Inhibitor of nuclear factor kappa-B kinase subunit beta (Homo sapiens); details: at 1 µM
# [10] = target: T4, Inhibitor of nuclear factor kappa-B kinase subunit epsilon (Homo sapiens) (UniProt Q14164); details: at 0.1 µM
# T4 sequence (whole entry): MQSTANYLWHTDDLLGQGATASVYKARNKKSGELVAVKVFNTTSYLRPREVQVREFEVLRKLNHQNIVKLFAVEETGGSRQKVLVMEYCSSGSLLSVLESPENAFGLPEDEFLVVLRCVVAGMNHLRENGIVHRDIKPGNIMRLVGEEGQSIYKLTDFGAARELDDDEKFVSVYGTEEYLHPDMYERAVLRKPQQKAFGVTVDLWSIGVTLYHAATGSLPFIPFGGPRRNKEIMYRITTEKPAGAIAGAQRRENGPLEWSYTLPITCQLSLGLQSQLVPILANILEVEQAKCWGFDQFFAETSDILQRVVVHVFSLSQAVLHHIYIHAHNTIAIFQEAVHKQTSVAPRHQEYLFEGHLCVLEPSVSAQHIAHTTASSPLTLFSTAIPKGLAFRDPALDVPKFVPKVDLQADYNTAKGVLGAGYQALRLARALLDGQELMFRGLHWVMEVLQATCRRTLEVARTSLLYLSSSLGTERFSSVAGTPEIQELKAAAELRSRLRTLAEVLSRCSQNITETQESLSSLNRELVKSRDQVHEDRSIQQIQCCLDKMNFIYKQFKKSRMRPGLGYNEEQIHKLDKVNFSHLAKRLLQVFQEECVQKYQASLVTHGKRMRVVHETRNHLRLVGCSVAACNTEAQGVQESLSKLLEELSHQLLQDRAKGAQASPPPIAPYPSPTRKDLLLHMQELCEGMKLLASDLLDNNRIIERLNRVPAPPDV
# [11] = target: T4, Inhibitor of nuclear factor kappa-B kinase subunit epsilon (Homo sapiens); details: at 1 µM
# [12] = target: T5, Serine/threonine-protein kinase Nek1 (Homo sapiens) (UniProt Q96PY6); details: at 0.1 µM
# T5 sequence (whole entry): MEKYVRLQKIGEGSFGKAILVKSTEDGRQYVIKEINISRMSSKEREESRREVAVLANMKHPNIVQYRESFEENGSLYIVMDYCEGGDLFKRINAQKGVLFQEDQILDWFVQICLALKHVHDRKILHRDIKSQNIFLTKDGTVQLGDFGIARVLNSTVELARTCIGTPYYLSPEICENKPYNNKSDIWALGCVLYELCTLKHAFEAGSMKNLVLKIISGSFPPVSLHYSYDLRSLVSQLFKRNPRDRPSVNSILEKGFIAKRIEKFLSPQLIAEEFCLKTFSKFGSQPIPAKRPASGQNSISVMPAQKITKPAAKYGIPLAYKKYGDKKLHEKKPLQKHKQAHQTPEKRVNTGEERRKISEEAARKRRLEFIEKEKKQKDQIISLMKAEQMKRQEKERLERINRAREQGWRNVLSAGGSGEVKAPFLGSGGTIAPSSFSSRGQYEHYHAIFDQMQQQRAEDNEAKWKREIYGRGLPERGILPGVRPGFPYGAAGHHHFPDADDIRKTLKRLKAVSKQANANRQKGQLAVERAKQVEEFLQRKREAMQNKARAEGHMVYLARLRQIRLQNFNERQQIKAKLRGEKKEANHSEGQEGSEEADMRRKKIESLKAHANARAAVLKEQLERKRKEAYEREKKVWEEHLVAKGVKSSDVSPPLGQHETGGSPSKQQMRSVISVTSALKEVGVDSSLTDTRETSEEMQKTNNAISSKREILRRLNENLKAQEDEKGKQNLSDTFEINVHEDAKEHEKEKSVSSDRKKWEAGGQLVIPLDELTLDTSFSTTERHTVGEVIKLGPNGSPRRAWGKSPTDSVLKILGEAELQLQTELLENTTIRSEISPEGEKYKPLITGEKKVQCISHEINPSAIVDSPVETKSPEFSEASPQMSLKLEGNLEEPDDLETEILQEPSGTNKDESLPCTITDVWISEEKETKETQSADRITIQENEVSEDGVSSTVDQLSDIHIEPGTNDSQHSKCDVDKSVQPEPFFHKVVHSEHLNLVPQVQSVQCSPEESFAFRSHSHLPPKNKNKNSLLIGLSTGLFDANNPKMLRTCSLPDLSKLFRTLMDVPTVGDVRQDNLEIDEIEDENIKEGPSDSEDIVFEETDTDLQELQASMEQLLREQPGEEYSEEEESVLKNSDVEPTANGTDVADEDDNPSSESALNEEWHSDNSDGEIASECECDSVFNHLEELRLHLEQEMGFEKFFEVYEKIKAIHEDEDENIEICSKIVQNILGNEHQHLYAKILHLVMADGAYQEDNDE
# [13] = target: T5, Serine/threonine-protein kinase Nek1 (Homo sapiens); details: at 1 µM
# [14] = target: T6, Serine/threonine-protein kinase Nek2 (Homo sapiens) (UniProt P51955); details: at 0.1 µM
# T6 sequence (whole entry): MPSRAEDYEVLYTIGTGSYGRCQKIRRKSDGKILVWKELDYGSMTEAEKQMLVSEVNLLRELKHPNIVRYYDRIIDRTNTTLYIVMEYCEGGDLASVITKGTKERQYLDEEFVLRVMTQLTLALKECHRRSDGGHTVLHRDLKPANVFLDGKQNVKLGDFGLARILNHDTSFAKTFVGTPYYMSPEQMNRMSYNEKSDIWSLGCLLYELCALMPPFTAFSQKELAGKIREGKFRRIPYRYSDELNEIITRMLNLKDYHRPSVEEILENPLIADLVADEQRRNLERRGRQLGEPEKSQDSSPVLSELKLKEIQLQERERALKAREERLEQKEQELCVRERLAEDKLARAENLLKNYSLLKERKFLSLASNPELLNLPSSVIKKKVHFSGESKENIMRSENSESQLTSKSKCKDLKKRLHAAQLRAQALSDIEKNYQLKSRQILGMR
# [15] = target: T6, Serine/threonine-protein kinase Nek2 (Homo sapiens); details: at 1 µM
# [16] = target: Serine/threonine-protein kinase Nek6 (Homo sapiens) (UniProt Q9HC98); details: at 0.1 µM
# Chain of Serine/threonine-protein kinase Nek6 (Homo sapiens) (Q9HC98 whole entry): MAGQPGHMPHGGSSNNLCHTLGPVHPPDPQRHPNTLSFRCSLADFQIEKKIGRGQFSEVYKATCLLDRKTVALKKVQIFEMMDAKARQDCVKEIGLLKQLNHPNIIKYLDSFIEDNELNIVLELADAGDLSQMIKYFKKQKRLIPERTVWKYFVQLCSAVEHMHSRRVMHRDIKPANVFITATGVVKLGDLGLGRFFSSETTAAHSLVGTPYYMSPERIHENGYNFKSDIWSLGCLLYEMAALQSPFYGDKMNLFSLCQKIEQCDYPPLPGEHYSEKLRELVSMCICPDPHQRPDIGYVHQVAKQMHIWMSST
# [17] = target: Serine/threonine-protein kinase Nek6 (Homo sapiens) (UniProt Q9HC98); details: at 1 µM
# [18] = target: Serine/threonine-protein kinase Nek7 (Homo sapiens) (UniProt Q8TDX7); details: at 0.1 µM
# Chain of Serine/threonine-protein kinase Nek7 (Homo sapiens) (Q8TDX7 whole entry, looked up): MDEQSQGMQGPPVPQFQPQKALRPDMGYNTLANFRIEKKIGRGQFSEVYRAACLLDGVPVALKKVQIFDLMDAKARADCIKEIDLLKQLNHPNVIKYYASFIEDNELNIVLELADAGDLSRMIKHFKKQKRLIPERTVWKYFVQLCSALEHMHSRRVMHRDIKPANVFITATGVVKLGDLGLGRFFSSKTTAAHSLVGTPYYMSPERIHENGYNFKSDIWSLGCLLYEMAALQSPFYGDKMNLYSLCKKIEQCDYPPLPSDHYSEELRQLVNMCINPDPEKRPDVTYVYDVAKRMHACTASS
# [19] = target: Serine/threonine-protein kinase Nek7 (Homo sapiens) (UniProt Q8TDX7); details: at 1 µM
# [20] = target: T7, Serine/threonine-protein kinase Nek9 (Homo sapiens) (UniProt Q8TD19); details: at 0.1 µM;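 note: reported value is the mean percent inhibition of NEK9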
# T7 sequence (whole entry): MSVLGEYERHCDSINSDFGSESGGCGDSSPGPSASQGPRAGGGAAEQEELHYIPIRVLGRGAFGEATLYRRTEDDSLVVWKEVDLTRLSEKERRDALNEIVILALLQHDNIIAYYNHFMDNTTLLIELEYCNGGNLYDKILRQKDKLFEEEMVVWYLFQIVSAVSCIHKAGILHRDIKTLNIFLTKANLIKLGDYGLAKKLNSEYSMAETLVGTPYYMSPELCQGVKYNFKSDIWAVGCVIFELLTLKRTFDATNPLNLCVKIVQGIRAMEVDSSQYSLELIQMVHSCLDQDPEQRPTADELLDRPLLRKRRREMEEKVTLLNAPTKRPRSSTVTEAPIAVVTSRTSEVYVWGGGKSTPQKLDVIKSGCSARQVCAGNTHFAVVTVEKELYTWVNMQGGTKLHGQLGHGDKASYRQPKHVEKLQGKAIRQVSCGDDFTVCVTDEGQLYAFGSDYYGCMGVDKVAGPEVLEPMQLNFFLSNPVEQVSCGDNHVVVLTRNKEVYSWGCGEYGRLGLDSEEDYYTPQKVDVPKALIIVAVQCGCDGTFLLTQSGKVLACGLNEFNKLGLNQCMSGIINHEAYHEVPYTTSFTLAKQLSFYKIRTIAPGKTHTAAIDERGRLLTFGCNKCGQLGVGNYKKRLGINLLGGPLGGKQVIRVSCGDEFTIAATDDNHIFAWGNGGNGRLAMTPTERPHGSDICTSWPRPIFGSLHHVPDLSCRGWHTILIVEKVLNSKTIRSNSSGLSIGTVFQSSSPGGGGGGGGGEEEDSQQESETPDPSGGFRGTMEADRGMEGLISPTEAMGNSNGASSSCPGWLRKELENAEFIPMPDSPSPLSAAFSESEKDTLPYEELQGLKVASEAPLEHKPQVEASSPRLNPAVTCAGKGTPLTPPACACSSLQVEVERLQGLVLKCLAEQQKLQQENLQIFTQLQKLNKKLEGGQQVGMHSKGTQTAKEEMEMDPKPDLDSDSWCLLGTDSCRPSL
# Chain of Sphingosine kinase 1 (Homo sapiens) (Q9NYA1 whole entry): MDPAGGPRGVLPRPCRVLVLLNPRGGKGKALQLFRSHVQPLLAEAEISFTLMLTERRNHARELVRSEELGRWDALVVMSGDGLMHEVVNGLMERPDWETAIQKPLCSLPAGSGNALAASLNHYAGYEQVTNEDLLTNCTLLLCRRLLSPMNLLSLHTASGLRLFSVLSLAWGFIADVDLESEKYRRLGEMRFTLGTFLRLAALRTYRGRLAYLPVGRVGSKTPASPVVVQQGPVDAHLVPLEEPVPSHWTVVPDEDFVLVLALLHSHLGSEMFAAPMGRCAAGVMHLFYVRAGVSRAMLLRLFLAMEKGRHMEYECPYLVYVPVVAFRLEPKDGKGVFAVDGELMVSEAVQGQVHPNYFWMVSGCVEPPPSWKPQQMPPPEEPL
smiles,measurement,setting,value
CCn1c(-c2nonc2N)nc2cnc(Oc3cccc(NC(=O)c4ccc(OCCN5CCOCC5)cc4)c3)cc21,inhibition,[1],-0.28%
same,inhibition,[2],0.73%
same,inhibition,[3],-0.35%
same,inhibition,[4],2.94%
same,inhibition,[5],5.71%
same,inhibition,[6],11%
same,inhibition,[7],10.1%
same,inhibition,[8],5.72%
same,inhibition,[9],2.67%
same,inhibition,[10],7.92%
same,inhibition,[11],27.5%
same,inhibition,[12],1.53%
same,inhibition,[13],3.94%
same,inhibition,[14],3.27%
same,inhibition,[15],2.29%
same,inhibition,[16],2.55%
same,inhibition,[17],4.96%
same,inhibition,[18],6.06%
same,inhibition,[19],3.89%
same,inhibition,[20],7.58%
